In PubChem BioAssay (NCI) one finds growth inhibition data, which are given here for 20 compounds.

Experiment [1] is described as follows: NCI Yeast Anticancer Drug Screen. Data for the rad50 strain (AID 155).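 Further: 0% = growth of vehicle-only cultures of the same strain.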 The following applies: S. cerevisiae rad50 strain growth inhibition; at 50.0 µM; stronger effect = higher value. Summed up:
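Readout: growth inhibition relative to vehicle-treated cultures. Compound exposure was carried out in a genetically defined yeast strain deficient in DNA damage repair.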

Experiment [2] is described as follows: NCI Yeast Anticancer Drug Screen. Data for the mec2-1 strain (AID 157). The following applies: S. cerevisiae mec2-1 strain, at 50.0 µM, stronger effect = higher value. In a few lines:
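Cells of the genetically defined mec2-1 yeast strain are incubated with test compound. Inhibition of growth is calculated against vehicle-treated controls.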

Experiment [3] in a line: NCI Yeast Anticancer Drug Screen. Data for the sgs1 mgt1 strain (AID 161).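 Further: 0% = growth of cultures given vehicle only.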 Particulars: S. cerevisiae sgs1 mgt1 strain, at 50.0 µM, stronger effect = higher value. In a few lines: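 Inhibition of yeast growth, normalised to vehicle-treated controls, is reported for a strain bearing genetic alterations in DNA damage repair.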
Experiment [4] can be described thus: NCI Yeast Anticancer Drug Screen. Data for the cln2 rad14 strain (AID 165).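 Further: 0% = growth equal to vehicle treated cultures.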 Particulars: S. cerevisiae cln2 rad14 strain, at 50.0 µM, stronger effect = higher value. In a few lines:
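The screen exposed genetically defined yeast (cln2 rad14) to test compounds and scored growth inhibition relative to vehicle-treated controls.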

A short description of experiment [5]: NCI Yeast Anticancer Drug Screen. Data for the bub3 strain (AID 167). The following applies: S. cerevisiae bub3 mutant strain, at 50.0 µM, stronger effect = higher value. In a few lines:
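Readout: yeast growth inhibition, expressed relative to vehicle-only wells. The test organism is a mutant strain from a panel with lesions in DNA repair or checkpoint genes.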

Experiment [6] is described as follows: NCI Yeast Anticancer Drug Screen. Data for the mlh1 rad18 strain (AID 175). The following applies: S. cerevisiae mlh1 rad18 strain growth inhibition; at 50.0 µM; stronger effect = higher value. Summed up: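 Compound-treated yeast growth, normalised to vehicle controls. Strain bears defined DNA repair mutations.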

The panel holds about 79,000 compounds, 15% with a hit somewhere; the sample as a whole holds those more often. Values without a mark were called inactive. Active and inactive are the calls of the source. No stated cut-off is given here; in the data, active means growth inhibition above about 70%; inactive means the rest.

Consider `COC(=O)C1CC2c3[nH]c4ccccc4c3CCN2C1` (stereo not given), for which the growth inhibition in experiment [1] is -4.85%; in experiment [2] it was -8.25%; in experiment [3], -17.1%; in experiment [4], -11.4%; in experiment [5], -4.1%; in experiment [6], -10.5%.

For the compound `Cc1ccc(Nc2c3ccccc3nc3ccccc23)cc1`, the growth inhibition in experiment [1] was 97.9% (active); in experiment [2], 88.5% (active); in experiment [3] it was 93.8% (active); in experiment [4], 91.1% (active); in experiment [5], 88.2% (active); in experiment [6], 97.1% (active).

In the case of `C/C(N=NC(=S)N1CCC(C)CC1)=C1\C=CC=CN1O`, the growth inhibition in experiment [1] is 97.3% (active); in experiment [2] it was 91.5% (active); in experiment [3], 95.9% (active); in experiment [4], 87.2% (active); in experiment [5], 48%; in experiment [6], 98.3% (active).

With `CC(C)(C)CC(C)(C)c1cc2c(O)c(c1)Cc1cc(C(C)(C)CC(C)(C)C)cc(c1O)Cc1cc(C(C)(C)CC(C)(C)C)cc(c1O)Cc1cc(C(C)(C)CC(C)(C)C)cc(c1O)Cc1cc(C(C)(C)CC(C)(C)C)cc(c1O)C2`, the growth inhibition is 20.5% in experiment [1]; 33.4% in experiment [2]; 8.75% in experiment [3]; 31.4% in experiment [4]; 6.3% in experiment [5]; 24.2% in experiment [6].

Turning to `c1ccc(-c2[nH]nc3nc4c(nc23)CCCC4)cc1`, the growth inhibition in experiment [1] is 7.4%; in experiment [2], -5.3%; in experiment [3] it was -5.1%; in experiment [4] it was -32.9%; in experiment [5], -33%; in experiment [6] it was 6.6%.

Regarding `Cc1ccccc1OCC1COCN(Cc2ccccc2)CO1` (stereo not given), the growth inhibition in experiment [1] is 18.8%; in experiment [2], 21.2%; in experiment [3], 28.1%; in experiment [4] it was 20.6%; in experiment [5] it was 6.95%; in experiment [6] it was 32.9%.

As to `CCc1cccc(C(C)C)c1NC(=O)/C(=N\NC(N)=O)C(C(=O)OC)c1cnc2ccccc2n1` (stereo not given), the growth inhibition in experiment [1] is 19.8%; in experiment [2], 29.8%; in experiment [3], 1.15%; in experiment [4], 11.1%; in experiment [5] it was 26.1%; in experiment [6], 21.4%.

On to `CC(C)N(C(=O)C12C3C4C1(I)C1C2C3(I)C41C(=O)N(C(C)C)C(C)C)C(C)C` (stereo not given), for which the growth inhibition in experiment [1] is -9.55%; in experiment [2] it was 23.1%; in experiment [3], 25.9%; in experiment [4] it was 18.6%; in experiment [5] it was -0.25%; in experiment [6], -12.2%.

As to `CCCCCCCCCCCCCCCCSc1ccncc1NN=O`, the growth inhibition was 36.2% in experiment [1]; -2% in experiment [2]; 17.1% in experiment [3]; -10.5% in experiment [4]; -3.8% in experiment [5]; 2.3% in experiment [6].

As to `c1ccc2c(c1)CCC/C2=N\OCC1CO1` (stereo not given), the growth inhibition in experiment [1] was -7.5%; in experiment [2], -28.4%; in experiment [3] it was -35.2%; in experiment [4], -3.1%; in experiment [5] it was -33.1%; in experiment [6], 7.05%.

`C=C1c2ccccc2C=NN1c1ccccc1`: the growth inhibition in experiment [1] was 19.4%; in experiment [2], 4.35%; in experiment [3], 13.2%; in experiment [4], 4.25%; in experiment [5] it was -8.75%; in experiment [6] it was 1%.

`CCCn1cnc2c(SCC(=O)O)nc(N)nc21`: the growth inhibition was -33.3% in experiment [1]; -18.9% in experiment [2]; -24.4% in experiment [3]; -26.1% in experiment [4]; -22.1% in experiment [5]; -8.9% in experiment [6].

Consider `N#CCC(=O)N1CCCCCCC1`, for which the growth inhibition in experiment [1] is 20.4%; in experiment [2], -8.9%; in experiment [3], 2.7%; in experiment [4], 0%; in experiment [5] it was 6.05%; in experiment [6], 0%.

As for `O=C(O)CC1CCCNC1` (stereo not given), the growth inhibition was -11.3% in experiment [1]; 1.95% in experiment [2]; -13.7% in experiment [3]; -18.6% in experiment [4]; -16% in experiment [5]; -16.3% in experiment [6].

Turning to `COC(=O)c1cccc2ccc3cccc(C=O)c3c12`, the growth inhibition is -29.4% in experiment [1]; 6.6% in experiment [2]; -5.9% in experiment [3]; -30.8% in experiment [4]; 12.2% in experiment [5]; -14.5% in experiment [6].

On to `O=C(OCC1OC(c2ccccc2)OC2C(COC(=O)c3ccccc3)OC(c3ccccc3)OC12)c1ccccc1` (stereo not given), for which the growth inhibition in experiment [1] was 4.4%; in experiment [2] it was 6.1%; in experiment [3] it was -0.6%; in experiment [4], 6.7%; in experiment [5], 12.4%; in experiment [6], 14.1%.

In the case of `COC(=O)CCN(C)c1ccccc1`, the growth inhibition was -4.7% in experiment [1]; -0.55% in experiment [2]; -3.75% in experiment [3]; -8.15% in experiment [4]; 3.65% in experiment [5]; -7.5% in experiment [6].

For the compound `O=C(COc1ccccc1)NCc1ccc(Cl)cc1`, the growth inhibition in experiment [1] is 2.4%; in experiment [2] it was 2.05%; in experiment [3], 5.8%; in experiment [4] it was 7.15%; in experiment [5] it was 26.9%; in experiment [6], 21.9%.

As to `CC(C)C1CC(C(C)C)C(O)C(C(C)C)C1` (stereo not given), the growth inhibition in experiment [1] was 11.8%; in experiment [2], 1.55%; in experiment [3] it was 6.6%; in experiment [4], -5.9%; in experiment [5], 5.45%; in experiment [6] it was 15.7%.

In the case of `C=CCNC(=S)Nc1cccc(OC(=O)NC2CCCCC2)c1`, the growth inhibition in experiment [1] is -0.15%; in experiment [2], 2.05%; in experiment [3], 3.75%; in experiment [4], -19.6%; in experiment [5], 14.3%; in experiment [6], -4.7%.
